Screening results: PubChem BioAssay, National Center for Advancing Translational Sciences (NCATS)
Most compounds without a hit are left out; they make up all but 9% or so of the library.
G9a inh: G9a (human) methyltransferase inhibition | Q96KQ7 | Potency, µM (doses to about 102 µM), for the others: at the top dose activity, negative = inhibition, actives largely listed as inhibitors | G9a H3K9 monomethylation, AlphaScreen, 2 h | 8.8% of 350,000 active; note: % is set by controls: 0 for no effect and ±100 for the full control effect; nearly all actives have a fitted effect of over 75% in size
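AlphaScreen detection with an anti-monomethyl H3K9 antibody quantified product after a 2 h room-temperature reaction containing 500 nM biotinylated H3K9 peptide, 20 µM SAM and 20 nM enzyme, which had been preincubated 15 min with compound.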
JMJD2A Tudor inh: inhibitors of human JMJD2A Tudor domain | O75164 | AlphaScreen JMJD2A-Tudor / H3K4me3 peptide binding | Potency, µM (highest dose often 114 µM), without a hit: at the highest dose activity change, negative = inhibition, usual class: inhibitors | 4.4% of 390,000 active; note: % is set by controls: 0 for no effect and ±100 for the full control effect; nearly all actives have a fitted effect of over 50% in size
ALOX12 inh: blocks human arachidonate 12S-lipoxygenase; purified 12hLO, xylenol orange hydroperoxide absorbance; 1.1% of 580,000 active; Potency, µM (doses to about 108 µM), for inactives: at the highest dose activity change, negative = inhibition, usual class: inhibitors; P18054; note: % is set by controls: 0 for no effect and ±100 for the full control effect
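Purified human 12hLO (150 nM final) in 25 mM Hepes, 0.01% Triton X-100, pH 7.0 was preincubated 15 min at room temperature with compound. Then 40 uM arachidonic acid was added, 30 min. Hydroperoxide was read by Fe-XO absorbance ratio 573/405 nm.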
PLK1 PBD inh: blocks phosphopeptide binding to human PLK1 polo-box domain; Plk1 PBD binding of FITC phosphopeptide, fluorescence polarization; Potency, µM, without a hit: max response, negative = inhibition, actives largely listed as inhibitors; P53350; 2.8% of 360,000 active; note: series mostly up to about 57 µM; % is set by controls: 0 for no effect and ±100 for the full control effect; nearly all actives have a fitted effect of over 65% in size
Target sequence (P53350 whole entry, looked up, the tested form may be a part): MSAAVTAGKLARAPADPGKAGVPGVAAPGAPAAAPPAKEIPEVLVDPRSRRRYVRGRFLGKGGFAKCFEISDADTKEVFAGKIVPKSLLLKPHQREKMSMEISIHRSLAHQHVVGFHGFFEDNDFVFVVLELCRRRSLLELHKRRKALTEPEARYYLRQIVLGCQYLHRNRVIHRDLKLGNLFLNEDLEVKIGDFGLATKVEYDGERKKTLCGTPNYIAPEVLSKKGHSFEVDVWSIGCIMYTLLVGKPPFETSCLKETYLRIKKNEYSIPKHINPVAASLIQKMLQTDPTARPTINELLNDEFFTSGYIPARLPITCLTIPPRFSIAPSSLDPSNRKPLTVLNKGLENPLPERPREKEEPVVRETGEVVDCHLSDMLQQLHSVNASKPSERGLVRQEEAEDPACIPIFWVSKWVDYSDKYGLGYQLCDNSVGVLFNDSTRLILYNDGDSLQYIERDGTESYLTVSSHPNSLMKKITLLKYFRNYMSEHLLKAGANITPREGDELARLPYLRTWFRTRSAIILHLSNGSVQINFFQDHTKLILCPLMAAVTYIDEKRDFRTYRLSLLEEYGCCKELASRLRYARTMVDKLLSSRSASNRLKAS
HP1b chromo inh: HP1-beta chromodomain-methylated histone interaction inhibition. 0.56% of 390,000 active. AlphaScreen HP1-beta / biotin-H3K9me3 peptide binding. Potency, µM (series often up to 114 µM), for inactives: at the top dose activity change, negative = inhibition, hits mostly inhibitors; note: nearly all actives have a fitted effect of over 70% in size
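HP1-beta protein (50 nM final) preincubated 30 min at room temperature with biotinylated H3(1-18)K9me3 peptide (50 nM) in PBS pH 7.4, 0.01% Tween-20, then compound added for 30 min. AlphaScreen streptavidin donor/nickel chelate acceptor beads (10 ug/mL final), 30 min dark, luminescence read.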
BAZ2B inh: inhibitors of human BAZ2B bromodomain. AlphaScreen BAZ2B-H3K14Ac peptide displacement. Potency, µM (titrated, usually from 114 µM), inactives show at the top dose activity change, negative = inhibition, actives largely listed as inhibitors. Q9UIF8. 4.4% of 360,000 active; note: % is set by controls: 0 for no effect and ±100 for the full control effect; nearly all actives have a fitted effect of over 60% in size
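BAZ2B (50 nM) with biotin-H3(5-23)K14Ac peptide (50 nM) in PBS pH 7.4, 0.01% Tween-20, preformed 30 min, then compound 30 min at room temperature; top concentration 110uM. AlphaScreen streptavidin donor/nickel chelate acceptor beads (10 ug/mL final), 20 min dark, signal read.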
Numbers without * were called inactive; i = inactive; ? = inconclusive; · = no result shown; ! = a repeat was not active; [ ] = dose if it differs, or a comment. Calls come from the whole dose curve; as a rule, active = well fitted curve in the direction sought with a large enough effect; inconclusive = small, poorly fitted or top-dose-only effect, or another doubt; inactive = no such curve, though single readings can be large; an effect the other way counts as inactive or inconclusive. Potency is the fitted concentration of half-maximal effect.

SMILES | G9a inh | JMJD2A Tudor inh | ALOX12 inh | PLK1 PBD inh | HP1b chromo inh | BAZ2B inh
C=CCCN(C1CCCC1)S(=O)(=O)c1ccccc1Br | 38.4%[12.7 µM] | 140.7% | 13.1% | -4.0% | 237.6% | 134.5%
Cc1cccc(C2Nc3ccccc3C(=O)N2CCc2ccccc2)n1 (stereo not given) | 8.7%[59 µM] | -0.6% | -20.1% | -2.8% | 37.1% | 2.7%
COc1ccc(-c2cc(C(=O)N/N=C/c3ccc4c(c3)OCO4)c3ccccc3n2)c(OC)c1 | 12.1%[2.33 µM] | -13.8% | -2.2% | 1.1% | 18.4% | -3.0%
CCOCCCn1c(=S)[nH]c2cc(C(=O)N3CCC(C(N)=O)(N4CCCCC4)CC3)ccc2c1=O | ? | 22.4µM* | 0.1% | -11.8% | 46.5% | 1.5%
N[C@@H](CS(=O)O)C(=O)O | 21.2µM*! | · | ? | · | · | ·
COc1ccc2cc(C3C(C#N)=C(N)OC(C)=C3C(C)=O)c(Cl)nc2c1 (stereo not given) | ? | -5.1% | 9.4% | -7.7% | 32.3% | -18.1%
Cc1cc(NC(=O)CS(=O)(=O)c2c[nH]c3ccccc23)no1 | 5.9% | 1.8% | i | 1.9% | 22.7% | -6.1%
COC(=O)c1n[nH]c2ccccc12 | -4.9%[59 µM] | -10.2% | 94.1% | -11.9% | 10.1% | 3.6%
CCOc1ccccc1NC(=O)c1c(NCc2cccs2)sc2c1CCCCC2 | ? | -22.8% | ? | · | 0.1% | -3.1%
Cc1n[nH]c(=O)c2c(NC(=O)COC(=O)Cc3c(F)cccc3Cl)oc(C)c12 | 25.1µM* | -7.6% | 18.5% | -19.6% | 39.6% | -3.2%
O=c1/c(=C\c2cc([N+](=O)[O-])cc([N+](=O)[O-])c2O)sc2nc3ccccc3n12 | 6.31µM* | 20µM* | · | ? | ? | 50.1µM*
Cn1c(SCC(=O)N/N=C/c2ccncc2)nc2ccccc21 | · | 0.7% | -4.8% | -9.0% | 7.3% | ?
COCCCN1C(=O)N(Cc2nncn2C(C)C)C(=O)C12CCNCC2 | · | · | 17.8µM* | · | · | ·
C=CCN=C(NC#N)SC | 49.5% | -7.2% | 0.0% | -18.4% | 26.6% | 17.0%
CC(=O)c1cc(Cl)ccc1OCC(=O)Nc1cccc(S(=O)(=O)N2CCCC2)c1 | 7.08µM* | 1.3% | 17.3% | 7.0% | 31.6% | 21.1%
Fc1ccc(Br)cc1C1C=C(c2cccnc2)Nc2ncnn21 (stereo not given) | 44.7µM* | ? | · | -17.4% | 43.0% | -6.8%
Cc1c([N+](=O)[O-])cc(C(=O)Oc2ccc(Br)cc2C(=S)N2CCCCC2)cc1[N+](=O)[O-] | 8.91µM* | ? | -3.3% | ? | -28.3% | ?
CN1C(=S)SC(/[N+]([O-])=C\c2ccc(Cl)cc2)C1(C)C (stereo not given) | 56.5%[12.7 µM] | -13.6% | -3.8% | -7.5% | 24.5% | -9.9%
CCOc1ccc(S(=O)(=O)N2CCC(C(=O)N3CCN(Cc4ccccc4)CC3)CC2)cc1 | · | -9.0% | 64.2% | 2.1% | 22.4% | -11.3%
CC(c1cccs1)N(C)C(=O)c1ccccc1Cl (stereo not given) | · | · | 25.9%[176 µM] | · | · | ·
Cc1ccc(-c2nc(CN(Cc3c(C)nn(C)c3C)C(C)C)c(C)o2)o1 | · | -16.4% | 11.3% | -13.1% | 28.8% | -8.5%
COc1ccc(N2CCN(c3ncnc4c3[nH]c3ccccc34)CC2)cc1 | 12.6µM* | 50.1µM* | -6.4% | 1.9% | -13.1% | ?
CCn1nc(C(=O)Nc2nc(-c3ccccn3)cs2)c2ccccc2c1=O | -8.2%[12.7 µM] | -28.4% | i | -11.6% | 14.6% | -0.2%
Cc1cc(SCC(=O)N(CC(C)C)c2c(N)n(CC(C)C)c(=O)[nH]c2=O)nc2ccccc12 | 6.31µM* | -6.4% | ? | 13.4µM* | 10.9% | 2.6%
Cc1ccc(C(=O)Nc2nc3nc(C)cc(=O)n3[nH]2)cc1 | 11.9%[59 µM] | ? | 0.0% | · | -8.5% | -4.0%
C=CCn1c(=O)c2c(nc(-n3nc(CC)cc3CC)n2C)n(C)c1=O | · | · | 34.9% | · | · | ·
CCOC(=O)c1cc(S(=O)(=O)Nc2cc(F)ccc2C)[nH]n1 | 17.8µM* | -28.8% | ? | · | 20.0%[57 µM] | ?
CC1(C)CNC(=O)c2sc(NC(=O)CN3CCOCC3)nc2C1 | -12.6%[59 µM] | 20µM* | -23.3% | 2.9% | 44.6% | 2.6%
